SARS PLpro yeast: SARS-CoV PLP inhibition in yeast; S. cerevisiae expressing SARS-CoV PLpro, growth rescue; Potency, µM (doses to about 32.9 µM), inactives show at the highest dose activity, positive = growth rescue, hits mostly activators; 330,000 compounds, 0.19% hits; AID 485353; calls by dose curve; note: 0% is about no effect; nearly all actives have a fitted effect of over 55% in size
NS1 function inh: inhibitors of influenza NS1 protein function. Potency, µM (highest dose often 46.1 µM), for the others: at the top dose activity, positive = more growth. AID 2326. 270,000 compounds, 0.4% hits; calls by dose curve; note: actives are rising curves; nearly all actives have a fitted effect of over 50% in size
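OD600 was taken as the measure of yeast growth restored by compound in an NS1-expressing S. cerevisiae strain. Cells had been washed out of glucose medium and diluted 1:100 into galactose -URA medium, pH 6.0.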
Giardia FBPA inh-1: blocks Giardia fructose-bisphosphate aldolase activity; A8B2U2; purified Giardia FBPA; Potency, µM (series often up to 59.6 µM), for inactives: at the highest dose activity, negative = inhibition, hits mostly inhibitors; 290,000 compounds, 0.71% hits; note: % is set by controls: 0 for no effect and ±100 for the full control effect; nearly all actives have a fitted effect of over 55% in size
Target sequence (A8B2U2 whole entry, looked up): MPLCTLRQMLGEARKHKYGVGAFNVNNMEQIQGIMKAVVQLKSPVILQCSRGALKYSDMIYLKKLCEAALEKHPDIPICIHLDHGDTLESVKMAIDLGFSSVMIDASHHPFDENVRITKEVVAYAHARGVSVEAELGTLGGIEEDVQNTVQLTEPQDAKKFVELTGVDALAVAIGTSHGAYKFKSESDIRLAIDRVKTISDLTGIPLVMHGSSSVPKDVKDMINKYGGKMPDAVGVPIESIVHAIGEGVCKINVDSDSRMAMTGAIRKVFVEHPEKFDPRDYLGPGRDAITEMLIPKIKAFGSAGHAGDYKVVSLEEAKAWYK
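40 nM FBPA preincubated 10 min at RT with compound (up to 57.5 uM final), then substrate plus GAPDH/TPI/NAD/arsenate coupling and diaphorase/resazurin added. Fluorescence read after 20 min at RT, 525/598 nm.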
AmpC inh detg: AmpC beta-lactamase inhibition with detergent present | AmpC hydrolysis of nitrocefin, absorbance 480 nm, 0.01% Triton | Potency, µM (titrated, usually from 114 µM), inactives show top-dose activity change, negative = inhibition, hits mostly inhibitors | 370,000 compounds, 0.041% hits | AID 485294;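 note: 0% = no-compound wells and -100% = no-enzyme wells; nearly all actives have a fitted effect of over 25% in size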
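AmpC (5.3 nM in the dispensed reagent) in 20 mM phosphate pH 7.0 with 0.01% (detergent screen) or 0.0001% Triton X-100 was preincubated with compounds for 15 min at room temperature. Nitrocefin was then added from an 800 uM solution, and hydrolysis was followed at 480 nm.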
AmpC inh no detg: inhibitors of E. coli AmpC beta-lactamase without detergent | P00811 | AmpC nitrocefin hydrolysis, absorbance 480 nm, 0.0001% Triton | Potency, µM (series often up to 57.1 µM), without a hit: at the highest dose activity change, negative = inhibition, most hits filed as inhibitors | 330,000 compounds, 0.52% hits | AID 485341;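 note: plate controls were no compound for no effect and no enzyme for full effect; nearly all actives have a fitted effect of over 20% in size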
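20 mM phosphate pH 7.0 + 0.01% (detergent screen) or 0.0001% Triton X-100; 5.3 nM AmpC reagent; cpd preinc 15 min RT; nitrocefin (800 uM stock) to start; A480 q20 s × 4 min; Activity was normalised to no-enzyme and no-compound control wells.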
Giardia growth: inhibitors of Giardia lamblia growth; shares compounds with Giardia FBPA inh-1; Giardia lamblia trophozoite growth inhibition; Potency, µM (doses to about 57.5 µM), for the others: at the highest dose activity change, negative = inhibition, usual class: inhibitors; 1,500 compounds, 5% hits; AID 2785;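 note: trophozoites exposed to compound for 48 h at 37 °C; % is set by controls: 0 for no effect and ±100 for the full control effect; nearly all actives have a fitted effect of over 70% in size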
Mammalian tox: toxic to mammalian cells in Giardia aldolase counter-screen; shares compounds with Giardia FBPA inh-1; mammalian cell viability counter-screen, qHTS; Potency, µM (highest dose often 57.5 µM), without a hit: at the highest dose viability change, negative = toxicity, hits mostly inhibitors; 1,500 compounds, 4% hits; AID 2786;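 note: Chinese hamster ovary cells used as mammalian cytotoxicity surrogate; viability measured as cellular ATP by luminescence; compound exposure lasted 48 h before reading; % is set by controls: 0 for no effect and ±100 for the full control effect; nearly all actives have a fitted effect of over 60% in size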
Giardia FBPA inh-2: confirmation of Giardia fructose-bisphosphate aldolase inhibitors | shares compounds with Giardia FBPA inh-1 | AID 2787 | 1,500 compounds, 5% hits | Potency, µM (doses to about 57.5 µM), without a hit: top-dose activity change, negative = inhibition, most hits filed as inhibitors | purified Giardia aldolase enzyme activity, qHTS; note: % is set by controls: 0 for no effect and ±100 for the full control effect; nearly all actives have a fitted effect of over 45% in size
Rabbit aldolase: rabbit FBP aldolase inhibition by Giardia aldolase hits | shares compounds with Giardia FBPA inh-1 | Rabbit muscle FBPA enzyme inhibition, selectivity counter-screen | Potency, µM (titrated, usually from 57.5 µM), inactives show at the highest dose activity, negative = inhibition, most hits filed as inhibitors | 1,500 compounds, 4% hits | AID 2794; note: % is set by controls: 0 for no effect and ±100 for the full control effect; nearly all actives have a fitted effect of over 60% in size
GAPDH counter: GAPDH inhibition flagged for Giardia aldolase hits; shares compounds with Giardia FBPA inh-1; GAPDH coupling enzyme counterscreen, biochemical, qHTS; Potency, µM (highest dose often 57.5 µM), inactives show top-dose activity change, negative = inhibition, hits mostly inhibitors; 1,500 compounds, 6% hits; note: % is set by controls: 0 for no effect and ±100 for the full control effect; nearly all actives have a fitted effect of over 55% in size
An asterisk follows results filed as active; ? = inconclusive; . = no result given; [ ] = remark or other dose. Only some compounds are listed: those with a hit (about 1.4% of all), similar ones and a draw of the others. Unless noted, calls come from the whole dose curve; as a rule, active = well fitted curve in the direction sought with a large enough effect; inconclusive = small, poorly fitted or top-dose-only effect, or another doubt; inactive = no such curve, though single readings can be large; an effect the other way counts as inactive or inconclusive. Potency is the fitted concentration of half-maximal effect.

SMILES	SARS PLpro yeast	NS1 function inh	Giardia FBPA inh-1	AmpC inh detg	AmpC inh no detg	Giardia growth	Mammalian tox	Giardia FBPA inh-2	Rabbit aldolase	GAPDH counter
Cc1ccc(CCNC(=O)Cc2ccc(NC3=NC4CS(=O)(=O)CC4S3)cc2)cc1 (stereo not given)	-5%	16%	-20%	-9%	-7%	.	.	.	.	.
COc1ccc(-c2cc(-c3ccco3)[nH]c(=O)c2C#N)cc1OC	1%	1%	16µM*	-1%	-54%	19%	-14%	-15%	-11%	-4%
COc1ccc(S(=O)(=O)N2CCCC2)cc1Br	?	-3%	-3%	0%	-12%	.	.	.	.	.
COC/C=C/C1=CC2=CC(=O)C(C)(OC(=O)c3cnc4ccccc4n3)C(=O)C2=CN1CCN1CCOCC1 (stereo not given)	-1%	-1%	16µM*	6%	167%	-19%	-5%	?	?	?
CNCC(=O)N(CC(C)C)c1c(N)n(CC(C)C)c(=O)[nH]c1=O	-1%	2%	-6%	-1%	33%	.	.	.	.	.
COc1ccc(OC)c(C2CC(=O)N3CN(c4ccccc4)CSC3=C2C#N)c1 (stereo not given)	3%	-43%	1.8µM*	?	-38%	?	2%	-22%	?	-15%
CC(=O)N1N=C(c2ccc(C)o2)CC1c1ccc(F)cc1 (stereo not given)	-5%	1%	1%	-13%	-9%	.	.	.	.	.
c1ccc2c(CN3CCCCC3)c[nH]c2c1	0%	2%	2%	6%	-19%	.	.	.	.	.
O=C(COC(=O)Cc1ccc(S(=O)(=O)N2CCCCC2)s1)Nc1ccc2c(c1)OCO2	-3%	3%	-8%	?	-55%	.	.	.	.	.
N#Cc1ccc(C(=O)NC(=S)NC2CCCCC2)cc1	-6%	.	.	.	-28%	.	.	.	.	.
c1ccc2[nH]c(SN3CCOCC3)nc2c1	4%	-7%	3.5µM*	-10%	-7%	?	-4%	3%	-21%	?
Cn1c(-c2cccc([N+](=O)[O-])c2)cnc1NCc1cccc(F)c1	-1%	-6%	28µM*	-15%	-18%	-9%[10.4 µM]	-21%	-5%	3%	5%
Cc1ccc(NC(=O)c2sccc2-n2cccc2)c(C)c1	-11%	-73%	-4%	-5%	-18%	.	.	.	.	.
c1ccc(CCN(Cc2ccccc2)C2CCN(C3CCCC3)CC2)cc1	-4%	.	20µM*	3%	9%	45µM*	-8%	6%	1%	3%
Cc1nc(NC(=S)NC(=O)c2ccccc2)sc1C	0%	-2%	11µM*	3%	-16%	?	?	-2%	4%	8%
O=C(NC(=S)Nc1ccc2oc(=O)ccc2c1)c1cccc(F)c1	-16%	1%	?	1%	-1%	.	.	.	.	.
CNC(=O)COc1ccc(S(=O)(=O)Nc2ccc(OC)cc2)cc1	1%	-2%	4%	3%	-9%	.	.	.	.	.
Cc1ccc(CN(Cc2ccccc2)C(=S)NCC(=O)NCc2cccnc2)o1	5%	.	16µM*	?	40%	-12%	-12%	3%	5%	4%
O=C(CC1C(=O)OCC2CCCCN21)Nc1ccccc1C(F)(F)F (stereo not given)	2%	.	22µM*	5%	-12%	54%	23%	5%	0%	13%

Screening results: PubChem, National Center for Advancing Translational Sciences (NCATS)
